Laboratory results as given in PubChem BioAssay.

Assay: inhibitors of poly I:C-induced TLR3 signaling, primary screen, cell-based, poly I:C stimulus, luciferase, 10K MLSCN set (AID 602277)
Settings: HEK293-TLR3 RL24 IRF3 luciferase reporter, at 10 µM, stronger effect = higher value;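 active means inhibition of the reporter signal at or above 50%; inactive means inhibition below 50%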

inhibition, inactive:
CCN(C(=O)c1cn(C)c(=O)c2cc(OC)c(OC)cc12)c1ccccc1C 16.5%
COc1ccccc1-n1c(C)nnc1SCC(=O)Nc1cccc(C(C)=O)c1 13.3%
O=C(Nc1ccc(N2CCOCC2)c(Cl)c1)c1ccc(Br)o1 -162%
Cc1cccc(-n2c(=O)cc(N3CCN(c4ccc(F)cc4)CC3)[nH]c2=O)c1 -5.41%
N#CCCN1CCN(S(=O)(=O)c2ccc(S(=O)(=O)NC3CCCC3)cc2)CC1 28.4%
O=C(c1ccccc1Br)N1CCN(c2ccccc2)CC1 14.8%
O=C(Cc1cccs1)NCc1ccc(F)cc1 -36.3%
CCn1c(SCC(=O)NC)nnc1C(C)C 0.106%
O=C(C1CCC(N2C(=O)C3CC=CCC3C2=O)CC1)N1CCCCC1 (centres undefined) 27.2%
O=C1CC(c2ccccc2)Cc2nc(N3CCc4ccccc43)ncc21 (centres undefined) 2.35%
Cc1nc2cc(Cl)ccc2n1CCO 21.6%
O=C(CCCc1cccs1)Nc1nc2c(s1)CCCC2 -48.8%
O=C(CN1C(=O)CCS(=O)(=O)c2ccccc21)NCc1ccc(F)cc1 8.14%
CCN1C(=O)c2cccc3c(NC(=O)c4ccc(S(=O)(=O)N(C)C)cc4)ccc1c23 30.8%
Cc1oc(-c2cccc(Cl)c2)nc1CN1CCC(C(=O)N2CCN(c3ccccc3F)CC2)CC1 -26%
C=CCOc1ccc(/C=N/n2cncn2)cc1OC 5.53%
Cc1ccc(-c2csc3ncn(-n4c(C)ccc4C)c(=O)c23)o1 12.5%
c1ccc2c(c1)CNC1(CCCCC1)C2 14.2%
COc1cc(C2CC(=O)NC3=C2C(=O)CC(C)(C)C3)ccc1O (centres undefined) 16.2%
c1cncc(-c2nnc3n2N=C(c2cccs2)CS3)c1 17.3%
COC(=O)CCn1nnc(-c2cccs2)n1 -22%
O=C(CCn1c(=O)sc2ccccc21)Nc1nccs1 -66.6%
COc1ccc(N(CC(=O)O)S(=O)(=O)c2ccc(OC)c(OC)c2)cc1 22.3%
CCC(C)NC(=O)C1c2cc(OC)c(OC)cc2C(=O)N(C)C1c1ccc(OC)cc1 (centres undefined) 2.51%
